The panel holds about 83,000 compounds, 20% with a hit somewhere; the sample as a whole holds those more often.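 Growth was measured after 48 h exposure to one concentration of compound in 96-well plates. Values under 10 count as active.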 Active and inactive are the calls of the source.

This test concerns MDA-MB-468 breast. Kind of test: NCI-60 one-dose screen, 48 h (100 = growth as untreated, 0 = no growth, -100 = all killed). Particulars: 10 µM unless noted.
`O=C(CSc1ccc(-c2nc3ccccc3[nH]2)cn1)N1CCN(c2ccccc2F)CC1`: the growth is 53.1% (inactive).

For the compound `COc1ccc(-c2nc3sccn3c2/C=C/C(=O)c2cc(OC)c(OC)c(OC)c2)cc1OC`, the growth was -13.4% (active).

Take `Cc1cc(C#Cc2ccccc2)ccc1-n1c(/C=C/c2cc(O)ccc2O)nc2ccccc2c1=O`: the growth was -36.5% (active).

With `CCCN1CCN(c2ccc3nc(-c4ccc5nc(-c6cc(OC)c(OC)c(OC)c6)[nH]c5c4)[nH]c3c2)CC1`, the growth was 47.1% (inactive).

As to `NC1(C(=O)N[C@@H](CCO)c2ccc(Cl)cc2)CCN(c2ncnc3[nH]ccc23)CC1`, the growth was 4.8% (active).

Turning to `O=C1/C(=C/c2ccc(C(F)(F)F)cc2)COc2ccc(O)c(O)c21`, the growth is -36.8% (active).

Turning to `CCSc1ccc(C2C(Br)C(=O)N2c2cc(OC)c(OC)c(OC)c2)cc1` (stereo not given), the growth was 27.7% (inactive).

For `CCOC(=O)c1cc(C(=O)c2cc(OC)c(OC)c(OC)c2)n2ncccc12`, the growth is -11.5% (active).

On to `Cc1cc(C)c2nc3nc(C)cc(C)c3c(N)c2c1`, for which the growth was 48.4% (inactive).

As for `COc1ccc(-c2cn(Cc3ccc4c(Br)cc(Br)c(O)c4n3)nn2)cc1`, the growth was 72.2% (inactive).

`O=C(CCn1cc[n+](CC(=O)c2ccc(-c3ccccc3)cc2)c1)Nc1cccc2cccnc12`: the growth is -16.8% (active).

Turning to `O=c1cc(CSc2nnc(-c3ccc(F)cc3)o2)c2ccc3ccccc3c2o1`, the growth is 101% (inactive).

On to `N#Cc1c2c(nc3n[nH]c(N)c13)CCCC2`, for which the growth is 93.6% (inactive).

Regarding `COc1cc(C2C(C#N)=C(c3c[nH]c4ccccc34)Nc3nc(N)[nH]c(=O)c32)cc(OC)c1OC` (stereo not given), the growth was 13.2% (inactive).

As for `COc1cc(CN)ccc1O`, the growth is 99.7% (inactive).

As for `O=C(/C(=C/c1cccc([N+](=O)[O-])c1)c1ccccc1)c1ccccc1`, the growth is 38.2% (inactive).

As for `c1ccc(Nc2nc(-c3ccccn3)cs2)nc1`, the growth was -14.6% (active).

With `O=c1c2cccc(F)c2sc2c(N3CCNCC3)nc3ccccc3c12`, the growth is 37.2% (inactive).

Turning to `Cc1cccc(/C=C/c2c(C(=O)/C=C/c3ccccc3)c(C)nc3ccccc23)c1`, the growth is -51.1% (active).

Consider `O=C(/C(=C\c1c(-c2ccccc2)[nH]c2ccccc12)S(=O)(=O)c1ccccc1)c1ccccc1`, for which the growth is 32.9% (inactive).

For `O=C(O)c1cn(C2CC2)c2cc(N3CCN(C(=O)N/N=C/c4ccccc4)CC3)c(F)cc2c1=O`, the growth was 83.7% (inactive).

`CCCCCCCCN(CCCCCCCC)CC(O)c1cc(Cl)ccc1OC` (stereo not given): the growth was 32.6% (inactive).

For the compound `COc1cc(CN(c2ccc(Cl)cc2)C2OC(=O)c3ccccc32)cc(OC)c1OC` (stereo not given), the growth was 16.8% (inactive).

As to `Cc1c(Cn2cc(COc3ccc(Br)cc3)nn2)c(C)c(Cn2cc(COc3ccc(Br)cc3)nn2)c(C)c1Cn1cc(COc2ccc(Br)cc2)nn1`, the growth is 109% (inactive).

For `CCOP(=O)(OCC)OC[C@]12CC[C@@H](C)[C@H](C)C1C1=CC[C@@H]3[C@@]4(C)CCCNC(C)(C)[C@@H]4CC[C@@]3(C)[C@]1(C)CC2` (stereo not given in full), the growth is -51% (active).

Consider `CC1=C(NCCN2CCCC2)C(=O)c2c(OCc3ccc(C(F)(F)F)cc3)cccc2C1=O`, for which the growth is 82.2% (inactive).

For the compound `C=C(C)[C@@H]1CC[C@]2(C(=O)N3CCN(C)CC3)CC[C@]3(C)[C@H](CC[C@@H]4[C@@]5(C)C/C(=C/c6ccncc6)[C@H](O)C(C)(C)[C@@H]5CC[C@]43C)[C@@H]12`, the growth is -25.5% [100 µM] (active).

In the case of `N#Cc1nnn(-c2ccc(S(N)(=O)=O)cc2)c1NCC(=O)c1ccccc1`, the growth was 96.7% (inactive).

In the case of `COc1ccc(-n2c(-c3ccc(NC(=O)CCCl)cc3)nnc2-c2cc(OC)c(OC)c(OC)c2)cc1`, the growth is -11.1% (active).

As for `CN=c1ccc2nc3ccc(N)cc3sc-2c1`, the growth is -5.28% (active).

Regarding `COc1cc(CNc2oc(-c3ccccc3)c(-c3ccccc3)c2C#N)cc(CN2CCN(C)CC2)c1O`, the growth is 57.4% (inactive).

Turning to `N#C/C(=C1C=C/C(=N/O)C(Cl)=C/1)c1ccc(Cl)cc1`, the growth was -8.37% (active).

Consider `COc1ccc2c(c1)CC[C@@H]1[C@@H]2CC[C@]2(C)[C@@H](O)C(=O)C[C@@H]12`, for which the growth is 109% (inactive).

In the case of `Cc1cc(N)cc(C)c1-c1c(Br)cc(N)cc1Br`, the growth is -28% (active).

Turning to `COc1cc(/C=C/C(=O)c2ccc(C)cc2)ccc1Oc1nc(NCCO)nc(N2CCOCC2)n1`, the growth was 27.2% (inactive).

On to `CCOC(=O)c1cc(C(=O)c2ccc(OC)c(OC)c2)n2ccc(-c3ccccn3)cc12`, for which the growth was 74.9% (inactive).

`COC12C=C/C(=C(/C(=O)OCCSc3ccnn3C)C(=O)CCCCCCCCC3(OC)C=C/C(=C(/C(=O)OCCSc4ccnn4C)C(=O)CCCCCCCC1)O3)O2`: the growth is -6.23% (active).

On to `COc1cc(-c2nn(-c3cccc(NC(=O)NCCNC(=O)c4cccc(C(F)(F)F)c4)c3)cc2-c2ccncc2)ccc1Cl`, for which the growth was 7.11% (active).

Consider `O=S(=O)(O)c1ccc2c(c1)Sc1cc(S(=O)(=O)O)ccc1O2`, for which the growth was 107% (inactive).

Take `CCCCn1c(=O)c(/C=C/C(=O)/C=C/c2ccc(OC)cc2)cc2cc(Cl)ccc21`: the growth is 86.1% (inactive).

(Values after PubChem BioAssay (NCI).)
